Data from PubChem BioAssay (NCATS).
Inconclusive results are not listed. A call without a number means that no potency is given here. Activity calls are given as the source filed them. Calls follow the shape of the dose curve; as a rule, active = well fitted inhibition curve with a large enough effect; inconclusive = small, poorly fitted or top-dose-only effect; inactive = flat fitted curve, though single readings scatter.

Biological target: Ubiquitin carboxyl-terminal hydrolase 1 (Homo sapiens) (UniProt O94782)
Assay: Inhibitors of USP1/UAF1: Pilot qHTS (AID 504865); also: nearly all actives have a fitted effect of over 35% in size
Settings: purified USP1/UAF1, Ub-rhodamine cleavage fluorescence; series mostly up to 114 µM
Summary of the method: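 In 50mM HEPES pH 7.8 containing 0.5mM EDTA, 1mM TCEP, 0.1 mg/ml BSA and 0.01% Tween-20, 1nM USP1/UAF1 is exposed to compound for 15 min, then Ub-Rho (150nM final) is added and fluorescence is read over time.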
Potency is read from the fitted curve at half-maximal effect.

Chain of Ubiquitin carboxyl-terminal hydrolase 1 (Homo sapiens) (O94782 whole entry, looked up): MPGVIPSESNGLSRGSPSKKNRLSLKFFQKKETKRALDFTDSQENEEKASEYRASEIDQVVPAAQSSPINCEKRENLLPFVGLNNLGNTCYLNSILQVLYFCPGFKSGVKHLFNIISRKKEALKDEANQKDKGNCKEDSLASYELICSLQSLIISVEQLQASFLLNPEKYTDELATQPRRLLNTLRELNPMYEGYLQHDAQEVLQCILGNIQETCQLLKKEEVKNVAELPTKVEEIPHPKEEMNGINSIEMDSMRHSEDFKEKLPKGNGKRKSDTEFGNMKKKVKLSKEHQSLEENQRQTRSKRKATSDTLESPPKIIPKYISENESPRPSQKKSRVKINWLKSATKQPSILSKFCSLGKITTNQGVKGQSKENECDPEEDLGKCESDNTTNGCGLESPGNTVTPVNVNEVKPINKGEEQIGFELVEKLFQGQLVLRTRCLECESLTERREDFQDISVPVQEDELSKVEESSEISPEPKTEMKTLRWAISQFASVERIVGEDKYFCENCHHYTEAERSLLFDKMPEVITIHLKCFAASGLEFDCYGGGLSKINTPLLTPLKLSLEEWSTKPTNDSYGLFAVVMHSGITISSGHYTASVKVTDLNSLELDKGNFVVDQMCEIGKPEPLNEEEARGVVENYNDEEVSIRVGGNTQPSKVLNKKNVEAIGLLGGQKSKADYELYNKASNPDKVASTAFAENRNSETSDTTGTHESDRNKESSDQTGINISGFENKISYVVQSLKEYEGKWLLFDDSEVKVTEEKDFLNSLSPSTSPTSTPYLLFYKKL

| SMILES | Potency |
| --- | --- |
| C[N+]1(C)CCC(=C(c2ccccc2)c2ccccc2)CC1 | inactive |
| FC(F)(F)C(F)(F)C(F)(F)C(F)(F)C(F)(F)C(F)(F)C(F)(F)C(F)(F)Br | inactive |
| CCc1oc2ccccc2c1C(=O)c1cc(I)c(O)c(I)c1 | 39.8 µM (active) |
| O=c1[nH]c(=O)n([C@H]2C[C@H](O)[C@@H](CO)O2)cc1F | inactive |
| OCCOCCN1CCN(C2=Nc3ccccc3Sc3ccccc32)CC1 | inactive |
| CCOC(=O)c1c(N)sc2c1CCN(Cc1ccccc1)C2 | inactive |
| Cc1ccc(O)c([C@H](CCN(C(C)C)C(C)C)c2ccccc2)c1 | inactive |
| CCCCC(CC)CN1CN(CC(CC)CCCC)CC(C)(N)C1 (stereo unspecified) | inactive |
| NCCNC(=O)c1ccc(Cl)cn1 | inactive |
| Nc1nc(N)c(-c2ccccc2)s1 | inactive |
| CCN(CC)CCNc1ccc(CO)c2sc3ccccc3c(=O)c12 | inactive |
| COc1cc(C(=O)NCc2ccc(OCCN(C)C)cc2)cc(OC)c1OC | inactive |
| Cc1ncc(CO)c(C=O)c1O | inactive |
| O=C(CCN1CCN2CCCC2C1)N1c2ccccc2Sc2ccc(Cl)cc21 (stereo unspecified) | inactive |
| CC(C)CCCC(C)N (stereo unspecified) | inactive |
| CN(C)CCOC(c1ccc(Cl)cc1)c1ccccn1 (stereo unspecified) | inactive |
